Some test systems named below: HCT-15 colon; HT29 colon; SNB-75 CNS; SNB-19 CNS; U251 CNS; PC-3 prostate; SK-MEL-5 melanoma; UACC-62 melanoma; LOX IMVI melanoma; SK-MEL-28 melanoma; SK-MEL-2 melanoma; EKVX NSCLC; SN12C renal; UO-31 renal; TK-10 renal; ACHN renal; CAKI-1 renal; A498 renal; CCRF-CEM leukemia; MOLT-4 leukemia.
Common to all, as to test: NCI-60 one-dose screen, 48 h (100 = growth as untreated, 0 = no growth, -100 = all killed)
Conditions in all cases: 10 µM unless noted

Several values for one entry are separate records, joined by “and”; a condition that tells them apart may be missing. Equal values may be shown once. About 83,000 compounds went through this panel and 20% of them were active in at least one assay; those are over-represented in the sample as a whole.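 Values shown are percent growth following 48 h exposure of cells in 96-well plates to a single concentration of compound; below 10 was considered active.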 Values without a mark were called inactive. Activity calls are given as the source filed them.

In the case of `O=C(Nc1ncc(Cc2cccc(C(F)(F)F)c2)s1)c1ccc2c(c1)OCCO2`, the growth is 8.27% (active) in the assay on HCT-15 colon; 4.83% (active) in the assay with HT29 colon; 25.5% in the assay with SNB-75 CNS; 42.9% in the assay with SNB-19 CNS; 16.7% in the assay on U251 CNS; 28.3% with PC-3 prostate. Moreover, the growth in the assay with SK-MEL-5 melanoma is -21.5% (active); in the assay on UACC-62 melanoma it was 39.9%; with LOX IMVI melanoma it was 40.8%; in the assay on SK-MEL-28 melanoma it was 73.1%; in the assay on SK-MEL-2 melanoma it was 40.1%; in the assay on EKVX NSCLC, 30.7%. The growth in the assay on SN12C renal was 35.3%; in the assay on UO-31 renal, 47.7%; in the assay on TK-10 renal, 44.9%; in the assay on ACHN renal, 29.8%; in the assay with CAKI-1 renal it was 24.6%; in the assay on A498 renal, -2.08% (active). In addition, the growth with CCRF-CEM leukemia is 17.8%; in the assay on MOLT-4 leukemia, 9.32% (active).

Consider `Cc1ccc(S(=O)(=O)OC[C@@]2(C)CC[C@]3(C)CC[C@]4(C)C(=CC[C@@H]5[C@@]6(C)CCCNC(C)(C)[C@@H]6CC[C@]54C)[C@@H]3C2)cc1`, for which the growth in the assay on HCT-15 colon is -89.7% (active); in the assay on HT29 colon it was -88.2% (active); with SNB-75 CNS, -57.1% (active); in the assay with SNB-19 CNS it was -16.7% (active); with U251 CNS, -89.6% (active); with PC-3 prostate it was -10.3% (active). In addition, the growth is 40.1% in the assay on SK-MEL-5 melanoma; -69.2% (active) in the assay on UACC-62 melanoma; -99.5% (active) in the assay on LOX IMVI melanoma; 55.6% with SK-MEL-28 melanoma; -59% (active) in the assay on SK-MEL-2 melanoma; 9.58% (active) in the assay with EKVX NSCLC. Further, the growth was -88.3% (active) with SN12C renal; -2.29% (active) in the assay with UO-31 renal; -61.1% (active) in the assay with TK-10 renal; -100% (active) with ACHN renal; -92.4% (active) in the assay on CAKI-1 renal; 86.8% in the assay on A498 renal. Besides, the growth is -28.6% (active) with CCRF-CEM leukemia and -42.1% (active) in the assay with MOLT-4 leukemia.

As for `CCOC(=O)c1cc2c(n1Cc1cc(OC)cc(OC)c1Br)-c1nc(NC(C)=O)sc1CCC2`, the growth is 83% in the assay with HCT-15 colon; 63.3% with HT29 colon; 65.7% in the assay with SNB-75 CNS; 83.9% with SNB-19 CNS; 63.3% in the assay with U251 CNS; 22.1% in the assay on PC-3 prostate. Also, the growth in the assay on SK-MEL-5 melanoma was 82.1%; in the assay with UACC-62 melanoma, 67.3%; in the assay on LOX IMVI melanoma, 80.3%; in the assay with SK-MEL-28 melanoma, 98.6%; with SK-MEL-2 melanoma, 82.6%; in the assay on EKVX NSCLC, 58.6%. Also, the growth in the assay with SN12C renal is 77.5%; in the assay on UO-31 renal it was 51.8%; in the assay on TK-10 renal, 94.4%; in the assay with ACHN renal it was 91.2%; in the assay with CAKI-1 renal, 67.3%; with A498 renal, 55.8%. Besides, the growth in the assay on CCRF-CEM leukemia is 56.3%; in the assay with MOLT-4 leukemia, 46.7%.

`O=S(=O)(O)c1ccc(N=Nc2ccc(N=Nc3cccc4ccccc34)c(S(=O)(=O)O)c2)cc1`: the growth is 114% with HCT-15 colon; 105% in the assay with HT29 colon; 89.7% in the assay on SNB-75 CNS; 110% in the assay with SNB-19 CNS; 102% in the assay on U251 CNS; 84.5% in the assay with PC-3 prostate. Further, the growth in the assay with SK-MEL-5 melanoma was 86.4%; in the assay with UACC-62 melanoma it was 98.4%; in the assay with LOX IMVI melanoma it was 94.1%; in the assay on SK-MEL-28 melanoma, 110%; in the assay with SK-MEL-2 melanoma it was 99.8%; with EKVX NSCLC it was 97%. For the same compound, the growth in the assay with SN12C renal was 102%; in the assay on UO-31 renal, 84.1%; in the assay with TK-10 renal, 112%; with ACHN renal, 97.8%; in the assay on CAKI-1 renal, 97%; in the assay with A498 renal, 90.1%. The figures for the growth with CCRF-CEM leukemia and with MOLT-4 leukemia were 101% and 108%, respectively.

For the compound `O=C(/C=C/c1ccc(Cl)s1)c1ccc(Cl)s1`, the growth in the assay on HCT-15 colon is 88.2% and 90.7%; in the assay on HT29 colon, 74.5% and 94%; in the assay with SNB-75 CNS, 106% and 102%; with SNB-19 CNS it was 94.6% and 99.5%; in the assay with U251 CNS, 92.8% and 93.3%; with PC-3 prostate it was 92.6% and 105%. The growth with SK-MEL-5 melanoma was 96% and 96.6%; in the assay on UACC-62 melanoma, 94.7% and 99.6%; in the assay with LOX IMVI melanoma, 78.8% and 87.8%; in the assay on SK-MEL-28 melanoma, 103% and 112%; in the assay on SK-MEL-2 melanoma it was 100% and 109%; with EKVX NSCLC, 98.3%. The growth in the assay with SN12C renal was 93.3% and 91%; in the assay on UO-31 renal, 82.8%; in the assay on TK-10 renal, 94.9% and 88.9%; in the assay on ACHN renal it was 93.9% and 101%; in the assay with CAKI-1 renal, 92.4%; in the assay with A498 renal, 97.8%. Besides, the growth in the assay with CCRF-CEM leukemia is 94.8% and 90.7%; with MOLT-4 leukemia it was 95.1% and 88.9%.

As for `Cc1cnc(C(=O)NNc2nc3sc4c(c3c(=O)[nH]2)C(C)CCC4)cn1` (stereo not given), the growth in the assay on HCT-15 colon was 26%; with HT29 colon, 27.9%; with SNB-75 CNS it was 36.8%; in the assay with SNB-19 CNS it was 22.3%; with U251 CNS, 10.4%; in the assay with PC-3 prostate, 29.7%. The growth in the assay on SK-MEL-5 melanoma was -38.1% (active); in the assay with UACC-62 melanoma, 8.87% (active); in the assay with LOX IMVI melanoma, 0.703% (active); with SK-MEL-28 melanoma, 23.3%; with SK-MEL-2 melanoma it was 24.7%; in the assay on EKVX NSCLC it was 23.5%. Moreover, the growth with SN12C renal was 26%; in the assay on UO-31 renal, 4.88% (active); in the assay on TK-10 renal it was 33.5%; in the assay on ACHN renal, 11.8%; with CAKI-1 renal it was 6.98% (active); in the assay with A498 renal it was 33.9%. Moreover, the growth was 11.8% with CCRF-CEM leukemia and 15.7% in the assay with MOLT-4 leukemia.

As for `C[C@@H]1O[C@@H](O[C@H]2[C@@H](OC(=O)[C@]34CCC(C)(C)C[C@H]3C3=CC[C@@H]5[C@@]6(C)C[C@H](O)[C@H](O[C@@H]7O[C@H](CO)[C@@H](O)[C@H](O)[C@H]7O)[C@@](C)(CO)[C@@H]6CC[C@@]5(C)[C@]3(C)C[C@H]4O)OC[C@@H](O)[C@@H]2O)[C@H](O)[C@H](O[C@@H]2OC[C@@H](O)[C@H](O[C@@H]3OC[C@](O)(CO)[C@H]3O[C@@H]3OC[C@@H](O)[C@H](O)[C@H]3O)[C@H]2O)[C@H]1O[C@@H]1OC[C@](O)(CO)[C@H]1O`, the growth in the assay on HCT-15 colon is 86.4%; in the assay with HT29 colon, 60.3%; in the assay with SNB-75 CNS, 92.6%; in the assay with SNB-19 CNS it was 80.7%; in the assay on U251 CNS, 42%; with PC-3 prostate, 66%. Besides, the growth in the assay with SK-MEL-5 melanoma was 88.3%; with UACC-62 melanoma, 79.2%; in the assay with LOX IMVI melanoma it was 81.3%; in the assay on SK-MEL-28 melanoma, 9.31% (active); in the assay on SK-MEL-2 melanoma, 17.5%; in the assay on EKVX NSCLC, 39.7%. In addition, the growth was 25.5% in the assay on SN12C renal; 28.6% with UO-31 renal; 74.2% in the assay with TK-10 renal; 78% in the assay on ACHN renal; 71.8% in the assay on CAKI-1 renal; 5.96% (active) in the assay on A498 renal. Also, the growth was 86% with CCRF-CEM leukemia and 86.6% in the assay with MOLT-4 leukemia.

For the origin of these results see PubChem BioAssay (NCI).
